Active and inactive are the calls of the source. The calls were made as follows: active = hit-call score of the fitted dose curve at least 0.9, where 1 is the maximum; inactive = score below 0.9.

In general, AC50 refers to the midpoint of the concentration-response curve, whichever way the signal moves.

What all share (conditions): mRNA level, 48 h; actives raise or lower the signal
Read-out in assay [1]: Interleukin 6 (IL6), IL6 (gene 3569)
Briefly: LTEA_HepaRG_IL6: Life Technologies and Expression Analysis (LTEA) Assay for Interleukin 6 (IL6) using HepaRG (AID 2283509). The gist of the method: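 Differentiated human HepaRG cells, plated 48 h then switched to serum-free induction medium, were exposed in duplicate for 48 h to eight half-log concentrations up to 100 uM in 0.5% DMSO. IL6 mRNA measured by qRT-PCR, normalized to ACTB/GAPDH/POLR2A.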

Read-out in assay [2]: Interleukin 6 Receptor (IL6R), IL6R (gene 3570)
Briefly: LTEA_HepaRG_IL6R: Life Technologies and Expression Analysis (LTEA) Assay for Interleukin 6 Receptor (IL6R) using HepaRG (AID 2283510).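 As to AC50: TaqMan qRT-PCR signal normalized to ACTB GAPDH and POLR2A housekeeping genes.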 The method, boiled down: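 Readout is IL6R transcript level by TaqMan qRT-PCR, normalized to three housekeeping genes and fitted bidirectionally against 0.5% DMSO controls. Human HepaRG cells received chemicals for 48 h in serum-free induction medium, highest concentration 100 uM.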

Read-out in assay [3]: Potassium channel subfamily K member 1 (KCNK1), KCNK1 (gene 3775)
Put plainly: LTEA_HepaRG_KCNK1: Life Technologies and Expression Analysis (LTEA) Assay for Potassium channel subfamily K member 1 (KCNK1) using HepaRG (AID 2283511). The method, boiled down: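 Differentiated human HepaRG cells in serum-free induction medium were exposed in duplicate for 48 h to 8 half-log concentrations up to 100 uM in 0.5% DMSO. KCNK1 mRNA was measured by TaqMan qRT-PCR, normalized to ACTB, GAPDH and POLR2A, and fitted bidirectionally versus DMSO.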

Read-out in assay [4]: Keratin 19 (KRT19), KRT19 (gene 3880)
Briefly: LTEA_HepaRG_KRT19: Life Technologies and Expression Analysis (LTEA) Assay for Keratin 19 (KRT19) using HepaRG (AID 2283512). The gist of the method: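 Gene-expression endpoint in the human liver line HepaRG after 48 h exposure to up to 100 uM test chemical with 0.5% DMSO vehicle; KRT19 mRNA by qRT-PCR, analyzed bidirectionally versus DMSO.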

Read-out in assay [5]: JUN Transcription Factor, JUN (gene 3725)
Briefly: LTEA_HepaRG_JUN: Life Technologies and Expression Analysis (LTEA) Assay for JUN Transcription Factor using HepaRG (AID 2283513). The gist of the method: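 Cells plated 48 h, medium switched to serum-free induction medium, then dosed 48 h (100 uM top, half-log dilutions, 0.5% DMSO). RNA isolated; JUN measured by qRT-PCR against three housekeeping genes; gain or loss fitted relative to DMSO.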

Read-out in assay [6]: Lipase C (LIPC), LIPC (gene 3990)
Briefly: LTEA_HepaRG_LIPC: Life Technologies and Expression Analysis (LTEA) Assay for Lipase C (LIPC) using HepaRG (AID 2283514). The gist of the method:
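Differentiated human HepaRG cells in serum-free induction medium were exposed in duplicate for 48 h to eight concentrations (top 100 uM, half-log steps, 0.5% DMSO). LIPC mRNA was quantified by TaqMan qRT-PCR, normalized to ACTB, GAPDH and POLR2A, with bidirectional fitting versus DMSO.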

Read-out in assay [7]: Lipoprotein lipase (LPL), LPL (gene 4023)
Put plainly: LTEA_HepaRG_LPL: Life Technologies and Expression Analysis (LTEA) Assay for Lipoprotein lipase (LPL) using HepaRG (AID 2283515). The gist of the method:
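Differentiated human HepaRG cells in serum-free induction medium were exposed in duplicate for 48 h to eight half-log concentrations (top 100 uM) in 0.5% DMSO. LPL mRNA was quantified by TaqMan qRT-PCR, normalized to ACTB, GAPDH and POLR2A.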

Read-out in assay [8]: MicroRNA 122 (MIR122), gene 406906
Put plainly: LTEA_HepaRG_MIR122: Life Technologies and Expression Analysis (LTEA) Assay for MicroRNA 122 (MIR122) using HepaRG (AID 2283516). Also: the transcript read is the microRNA miR-122. The gist of the method:
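HepaRG plated 48 h, switched to serum-free induction medium, then treated in duplicate for 48 h (100 uM top, half-log steps, 0.5% DMSO vehicle). RNA isolated, qRT-PCR performed, concentration-response fitted both directions relative to DMSO.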

Read-out in assay [9]: matrix metalloproteinase-10 (MMP10), MMP10 (gene 4319)
Briefly: LTEA_HepaRG_MMP10: Life Technologies and Expression Analysis (LTEA) Assay for matrix metalloproteinase-10 (MMP10) using HepaRG (AID 2283517). The gist of the method: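 HepaRG, collagen I, ~100,000 cells/well; serum-free induction medium; 48 h exposure, duplicate, 8-pt half-log to 100 uM, 0.5% DMSO. Readout: TaqMan qRT-PCR, normalized to ACTB/GAPDH/POLR2A; bidirectional fit vs DMSO.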

Read-out in assay [10]: MYC, MYC (gene 4609)
Put plainly: LTEA_HepaRG_MYC: Life Technologies and Expression Analysis (LTEA) Assay for MYC using HepaRG (AID 2283518). The method, boiled down: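 Cells are thawed, plated and cultured 48 h, then treated for 48 h with test chemicals (eight half-log concentrations from 100 uM, 0.5% DMSO vehicle). RNA is isolated and MYC expression quantified by qRT-PCR against three housekeeping genes.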

Read-out in assay [11]: matrix metalloproteinase-3 (MMP3), MMP3 (gene 4314)
Briefly: LTEA_HepaRG_MMP3: Life Technologies and Expression Analysis (LTEA) Assay for matrix metalloproteinase-3 (MMP3) using HepaRG (AID 2283519). The gist of the method: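 Differentiated human HepaRG cells, plated 48 h on collagen I, were exposed in duplicate for 48 h in serum-free induction medium to eight half-log concentrations up to 100 uM in 0.5% DMSO. MMP3 mRNA was quantified by TaqMan qRT-PCR, normalised to ACTB, GAPDH and POLR2A.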

Read-out in assay [12]: Paternally Expressed 10 (PEG10), PEG10 (gene 23089)
Put plainly: LTEA_HepaRG_PEG10: Life Technologies and Expression Analysis (LTEA) Assay for Paternally Expressed 10 (PEG10) using HepaRG (AID 2283520). The gist of the method: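 HepaRG, 48 h post-plating → serum-free induction medium → 48 h chemical exposure (duplicate, 8-pt, max 100 uM, half-log, 0.5% DMSO) → lysis in RLT → TaqMan qRT-PCR for PEG10, ACTB/GAPDH/POLR2A normalisation.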

Read-out in assay [13]: Nuclear factor NF-kappa-B p105 subunit (Homo sapiens) (UniProt P19838)
Briefly: LTEA_HepaRG_NFKB1: Life Technologies and Expression Analysis (LTEA) Assay for Nuclear Factor Kappa B Subunit 1 (NFKB1) using HepaRG (AID 2283521).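 Also: TaqMan qRT-PCR transcript normalised to ACTB GAPDH and POLR2A housekeeping genes.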 The gist of the method:
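Human HepaRG cells receive eight half-log concentrations, highest 100 uM, for 48 h. NFKB1 expression is then quantified by qRT-PCR and analysed for up- or down-regulation relative to 0.5% DMSO vehicle.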

Read-out in assay [14]: Protein phosphatase 2A (PPP2R4), PTPA (gene 5524)
Briefly: LTEA_HepaRG_PPP2R4: Life Technologies and Expression Analysis (LTEA) Assay for Protein phosphatase 2A (PPP2R4) using HepaRG (AID 2283522). The gist of the method: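 Readout is PPP2R4 transcript level by microfluidic qRT-PCR after 48 h chemical treatment of human HepaRG liver cells. Concentrations spanned 100 uM downward in half-log steps; gain or loss of signal was fitted relative to DMSO.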

Read-out in assay [15]: Phosphatase and tensin (PTEN), PTEN (gene 5728)
Put plainly: LTEA_HepaRG_PTEN: Life Technologies and Expression Analysis (LTEA) Assay for Phosphatase and tensin (PTEN) using HepaRG (AID 2283523). The method, boiled down: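 Differentiated human HepaRG cells, plated 48 h then switched to serum-free induction medium, were exposed in duplicate for 48 h to eight half-log concentrations up to 100 uM in 0.5% DMSO. PTEN mRNA measured by TaqMan qRT-PCR, normalized to ACTB/GAPDH/POLR2A, bidirectional fit versus DMSO.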

Read-out in assay [16]: solute carrier (SLC22A1), SLC22A1 (gene 6580)
Briefly: LTEA_HepaRG_SLC22A1: Life Technologies and Expression Analysis (LTEA) Assay for solute carrier (SLC22A1) using HepaRG (AID 2283524). The method, boiled down: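 Human HepaRG cells were plated 48 h, switched to serum-free induction medium, then exposed in duplicate for 48 h to 8-point half-log series from 100 uM in 0.5% DMSO. SLC22A1 mRNA measured by qRT-PCR, normalized to ACTB/GAPDH/POLR2A, fitted bidirectionally versus DMSO.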

Read-out in assay [17]: Pyruvate Dehydrogenase Kinase 4 (PDK4), PDK4 (gene 5166)
Put plainly: LTEA_HepaRG_PDK4: Life Technologies and Expression Analysis (LTEA) Assay for Pyruvate Dehydrogenase Kinase 4 (PDK4) using HepaRG (AID 2283525). The gist of the method: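 Differentiated human HepaRG cells, pre-cultured 48 h, were exposed in duplicate for 48 h in serum-free induction medium to eight half-log concentrations up to 100 uM in 0.5% DMSO. PDK4 mRNA was quantified by qRT-PCR, normalized to ACTB, GAPDH and POLR2A, bidirectional fitting versus DMSO.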

Read-out in assay [18]: NAD(P)H dehydrogenase [quinone] 1 (NQO1), NQO1 (gene 1728)
Put plainly: LTEA_HepaRG_NQO1: Life Technologies and Expression Analysis (LTEA) Assay for NAD(P)H dehydrogenase [quinone] 1 (NQO1) using HepaRG (AID 2283526). The method, boiled down: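 HepaRG, 48 h post-plating → serum-free induction medium → test chemical 48 h (duplicate, 100 uM top, half-log x8, 0.5% DMSO) → RNA isolation → qRT-PCR, ACTB/GAPDH/POLR2A normalization; bidirectional curve fit vs DMSO baseline.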

Read-out in assay [19]: Nuclear factor erythroid 2-related factor 2 (Homo sapiens) (UniProt Q16236)
Briefly: LTEA_HepaRG_NFE2L2: Life Technologies and Expression Analysis (LTEA) Assay for Nuclear factor erythroid 2-related factor 2 (NFE2L2) Transcription Factor using HepaRG (AID 2283527).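 As to outcome: TaqMan qRT-PCR transcript level normalised to ACTB GAPDH and POLR2A housekeeping genes.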 The method, boiled down:
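Differentiated human HepaRG cells in serum-free induction medium were exposed for 48 h to eight concentrations (top 100 uM, half-log dilutions, 0.5% DMSO), in duplicate. NFE2L2 mRNA was quantified by TaqMan qRT-PCR, normalized to ACTB, GAPDH and POLR2A, with bidirectional fitting versus DMSO.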

Read-out in assay [20]: succinate dehydrogenase complex iron sulfur subunit B (SDHB), SDHB (gene 6390)
Briefly: LTEA_HepaRG_SDHB: Life Technologies and Expression Analysis (LTEA) Assay for succinate dehydrogenase complex iron sulfur subunit B (SDHB) using HepaRG (AID 2283528). The method, boiled down: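 A human HepaRG culture in serum-free induction medium received test chemicals for 48 h over an eight-point range capped at 100 uM. SDHB expression change was quantified by qRT-PCR.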

Sequence of Nuclear factor NF-kappa-B p105 subunit (Homo sapiens) (P19838 whole entry, looked up): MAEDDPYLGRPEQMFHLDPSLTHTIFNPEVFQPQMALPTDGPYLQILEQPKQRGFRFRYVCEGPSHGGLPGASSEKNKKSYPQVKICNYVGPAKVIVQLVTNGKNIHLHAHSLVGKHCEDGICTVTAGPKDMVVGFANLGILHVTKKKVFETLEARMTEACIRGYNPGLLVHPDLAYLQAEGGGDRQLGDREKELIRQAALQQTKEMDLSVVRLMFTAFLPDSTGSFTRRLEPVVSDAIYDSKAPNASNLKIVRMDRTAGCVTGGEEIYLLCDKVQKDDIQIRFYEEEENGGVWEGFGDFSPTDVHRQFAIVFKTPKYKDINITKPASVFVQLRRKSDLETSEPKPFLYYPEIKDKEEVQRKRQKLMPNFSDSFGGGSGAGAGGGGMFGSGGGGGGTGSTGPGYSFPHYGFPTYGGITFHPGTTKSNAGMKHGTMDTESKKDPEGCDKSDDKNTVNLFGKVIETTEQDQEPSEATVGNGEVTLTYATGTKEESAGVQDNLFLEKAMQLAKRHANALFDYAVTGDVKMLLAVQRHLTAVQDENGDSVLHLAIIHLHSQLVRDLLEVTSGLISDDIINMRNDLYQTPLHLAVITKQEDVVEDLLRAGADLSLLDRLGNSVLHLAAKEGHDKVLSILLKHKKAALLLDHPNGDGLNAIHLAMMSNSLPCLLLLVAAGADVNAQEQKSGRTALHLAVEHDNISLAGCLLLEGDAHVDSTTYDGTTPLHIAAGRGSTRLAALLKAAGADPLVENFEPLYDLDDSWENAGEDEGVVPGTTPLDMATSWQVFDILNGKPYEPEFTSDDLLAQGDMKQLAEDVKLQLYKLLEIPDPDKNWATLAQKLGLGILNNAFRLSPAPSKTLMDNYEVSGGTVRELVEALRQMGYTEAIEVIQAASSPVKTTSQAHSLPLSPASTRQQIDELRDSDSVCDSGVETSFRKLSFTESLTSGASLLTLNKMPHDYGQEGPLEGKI
Sequence of Nuclear factor erythroid 2-related factor 2 (Homo sapiens) (Q16236 whole entry, looked up): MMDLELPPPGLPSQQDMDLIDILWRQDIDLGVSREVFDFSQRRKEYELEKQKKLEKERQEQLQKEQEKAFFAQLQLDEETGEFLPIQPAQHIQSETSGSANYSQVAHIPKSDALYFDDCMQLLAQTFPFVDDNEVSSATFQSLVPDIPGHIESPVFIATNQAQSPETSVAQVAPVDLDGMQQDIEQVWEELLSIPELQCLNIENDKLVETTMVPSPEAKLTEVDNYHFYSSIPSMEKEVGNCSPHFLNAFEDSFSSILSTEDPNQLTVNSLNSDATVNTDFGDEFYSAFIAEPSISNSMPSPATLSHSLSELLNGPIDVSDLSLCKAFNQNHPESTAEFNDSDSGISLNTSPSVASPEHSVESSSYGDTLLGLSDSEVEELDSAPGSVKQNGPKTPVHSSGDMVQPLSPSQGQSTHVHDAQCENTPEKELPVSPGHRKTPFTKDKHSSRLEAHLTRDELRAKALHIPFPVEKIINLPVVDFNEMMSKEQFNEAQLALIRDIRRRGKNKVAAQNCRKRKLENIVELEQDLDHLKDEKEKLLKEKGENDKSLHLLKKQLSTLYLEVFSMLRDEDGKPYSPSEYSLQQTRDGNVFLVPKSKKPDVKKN

Regarding `Cc1oc(-c2ccccc2)nc1CCOc1ccc(C[C@H](Nc2ccccc2C(=O)c2ccccc2)C(=O)O)cc1`, the half-maximal activity concentration (AC50) was 26.3 µM (active) in assay [1]; 30.6 µM (active) in assay [2]; 15.8 µM (active) in [3]; 13.2 µM (active) in [4]; 16.5 µM (active) in assay [5]; 25 µM (active) in assay [9]. Further, the half-maximal activity concentration (AC50) in assay [10] was 12.5 µM (active); in [11] it was 50 µM (active); in [12] it was 20.8 µM (active); in [14], 29.1 µM (active); in [15], 23 µM (active); in assay [16], 50 µM (active). Moreover, the half-maximal activity concentration (AC50) in assay [17] is 338 nM (active); in assay [18], 29.6 µM (active); in assay [19], 11.9 µM (active); in [20], 26.1 µM (active). The outcome in assay [6], in assay [7], in assay [8] and in assay [13] was inactive.

Regarding `CN(C)C=O`, the compound was classed as inactive in assay [1], in assay [2], in assay [3], in assay [4], in assay [5] and in [6]. The compound was called inactive in assay [7], in assay [8], in assay [9], in [10], in assay [11] and in assay [12]. Besides, the result in assay [13], in assay [14], in assay [15], in [17], in [18] and in assay [19] was inactive. Further, in assay [20], the compound was called inactive.

`OCCC(F)(F)C(F)(F)C(F)(F)C(F)(F)C(F)(F)C(F)(F)C(F)(F)C(F)(F)F`: the outcome in assay [1], in assay [2], in assay [3], in assay [4], in assay [5] and in assay [6] was inactive. In addition, the outcome in [7], in [8], in [9], in assay [10], in assay [11] and in assay [12] was inactive. Also, the compound was called inactive in [13], in assay [14], in [15], in assay [16], in assay [17] and in assay [18]. In addition, the result in assay [19] and in assay [20] was inactive.

These data come from PubChem BioAssay (EPA / NIEHS).
